Assay outcomes as filed in PubChem.
Only some compounds are listed: those with a hit (about 1.2% of all), similar ones and a draw of the others.
S-ASM inh – blocks human secretory acid sphingomyelinase. P17405. placental ASM, HMU-PC fluorogenic substrate, 60 min. Potency, µM (top dose mostly 57.5 µM), usual class: inhibitors. 340,000 compounds, 0.006% hits. AID 504937
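Steps: dispense placental human ASM, pin compound, wait 10 min at room temperature, add HMU-PC0 substrate at 9 uM final, incubate 60 min at 37 °C, add stop solution raising pH to 10, read fluorescence.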
Apoferritin bind – candidate novel general anesthetic via apoferritin binding. 350,000 compounds, 0.074% hits. apoferritin/1-aminoanthracene competitive binding, fluorescence. Potency, µM (doses to about 77.5 µM), actives largely listed as inhibitors; further: nearly all actives have a fitted effect of over 20% in size
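In PBS, apoferritin at 10 uM is loaded with 1-AMA from a 50% saturated solution. After 10 min of compound exposure at ambient temperature, reduced 535 nm fluorescence indicates probe displacement.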
PTAP TSG101 blk – blocks PTAP/TSG101 interaction to inhibit HIV-1 budding; Q99816; Fluorescence polarization, FITC-PTAP peptide / Tsg101 binding; Potency, µM (highest dose often 115 µM), actives largely listed as inhibitors; 340,000 tested, under 10 active; AID 493005; active means well fitted inhibition curve with a large enough effect in the main read-out, with a control signal flat, not every such curve was filed as active; inconclusive means small, poorly fitted or top-dose-only effect, or effect the other way, or a change in a side signal; inactive means no such curve, though single readings can be large or run the other way
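Fluorescence anisotropy tracks displacement of a FITC-tagged PTAP peptide (50 nM) from the Tsg101 binding domain (10 uM), following a 20 min room-temperature incubation at pH 7.5.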
TSHR antagonist – blocks TSH signaling through the human TSH receptor; P16473; TSHR-expressing cells, TSH-stimulated cAMP HTRF, 2 h; hits give low values; activity change, negative = inhibition, % at 11.5 µM; 330,000 compounds, 0.2% hits;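 active means activity change below a set negative limit, meaning inhibition stronger than a set level, cut at about -70% in these data; inconclusive means activity change between two set negative limits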
Target sequence (P16473 whole entry, looked up): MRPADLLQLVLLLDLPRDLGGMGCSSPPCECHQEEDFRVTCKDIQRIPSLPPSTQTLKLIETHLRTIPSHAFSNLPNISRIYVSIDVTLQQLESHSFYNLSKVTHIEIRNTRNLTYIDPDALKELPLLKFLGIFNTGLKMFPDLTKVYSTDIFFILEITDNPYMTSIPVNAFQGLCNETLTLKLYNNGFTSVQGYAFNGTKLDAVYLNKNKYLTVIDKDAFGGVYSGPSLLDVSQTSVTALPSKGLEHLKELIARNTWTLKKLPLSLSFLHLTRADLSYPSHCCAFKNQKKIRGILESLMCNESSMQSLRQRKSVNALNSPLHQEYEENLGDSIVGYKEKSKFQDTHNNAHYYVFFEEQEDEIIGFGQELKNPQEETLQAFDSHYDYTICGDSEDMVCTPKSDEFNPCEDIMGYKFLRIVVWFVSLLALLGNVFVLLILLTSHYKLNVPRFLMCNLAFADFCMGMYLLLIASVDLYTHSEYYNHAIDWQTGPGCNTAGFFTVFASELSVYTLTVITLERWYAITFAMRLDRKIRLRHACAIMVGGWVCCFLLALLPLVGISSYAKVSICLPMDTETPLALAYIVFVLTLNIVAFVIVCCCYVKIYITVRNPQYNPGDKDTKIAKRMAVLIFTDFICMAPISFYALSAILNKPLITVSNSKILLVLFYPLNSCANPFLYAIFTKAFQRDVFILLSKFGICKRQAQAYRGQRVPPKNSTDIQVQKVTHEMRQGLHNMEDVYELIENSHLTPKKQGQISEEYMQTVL
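Competitive HTRF cAMP read-out (cryptate anti-cAMP antibody, cAMP-d2; 30 min, room temperature) in freshly harvested TSHR cells. Compounds added before TSH at EC80 (4nM final), followed by 2 hours' incubation at 37 deg C.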
BRCA1 expr act – BRCA1 expression activation; 380,000 compounds, 1.1% hits; MCF7-BRCA1-FFLuc reporter, luminescence, 48 h; response scale: scaled: vehicle 0%, 10 µM genistein 100%; Potency, µM (doses to about 46.1 µM), actives largely listed as activators; AID 624202; further: nearly all actives have a fitted effect of over 80% in size
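Reporter cells (MCF7, BRCA1 promoter-firefly luciferase) received library compounds across a concentration series for 48 h. End-point luminescence was measured and concentration-effect curves derived after normalization.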
Of the large screens only hits and unclear results are named; the others gave an inactive call. Unless noted, the call rests on the fitted dose curve; in most records, active means well fitted curve in the direction sought with a large enough effect; inconclusive means small, poorly fitted or top-dose-only effect, or another doubt; inactive means no such curve, though single readings can be large; an effect the other way counts as inactive or inconclusive.

O=C(Nc1ccc2nc3n(c(=O)c2c1)CCCCC3)C(=O)Nc1ccccc1F	none (no result: S-ASM inh, PTAP TSG101 blk, TSHR antagonist, BRCA1 expr act)
CCOC(=O)N1CCN(/[N+]([O-])=N/OCOC)CC1	none (no result: S-ASM inh, Apoferritin bind, PTAP TSG101 blk, TSHR antagonist)
CCc1ccc(NC(=S)N2CCN(C)CC2)cc1	BRCA1 expr act 11µM
CC(C)NC(=O)c1n[nH]c(=O)c2ccccc12	none
Cc1ccccc1NC(=O)c1nc(SCc2ccccc2F)ncc1Cl	none (no result: S-ASM inh, Apoferritin bind, PTAP TSG101 blk, TSHR antagonist)
Cc1cnccc1/C=C/c1ccc(N)cc1	none (no result: S-ASM inh, Apoferritin bind, PTAP TSG101 blk, TSHR antagonist)
O=C(CCCC[C@@H]1SC[C@H]2NC(=O)N[C@H]12)Nc1ccc(C(=O)O)cc1	none (no result: S-ASM inh, PTAP TSG101 blk, TSHR antagonist, BRCA1 expr act)
COc1ccc(-c2ccc3oc(-c4ccsc4)cc(=O)c3c2)cc1F	none (no result: Apoferritin bind, PTAP TSG101 blk)
O=S(=O)(Nc1ccc(NS(=O)(=O)c2ccccc2)c2ccccc12)c1ccccc1	none (no result: S-ASM inh, Apoferritin bind, PTAP TSG101 blk, TSHR antagonist)
O=C(O)c1ccc(-c2nc(-c3ccccc3)cs2)cc1	BRCA1 expr act inconclusive
c1ccc(CSc2nnc(-c3ccco3)o2)cc1	Apoferritin bind inconclusive
CN1CCC[C@H]1CCNc1ccc2c(=O)c3ccccc3n(C)c2c1	BRCA1 expr act inconclusive (no result: Apoferritin bind, TSHR antagonist)
O=C(/C=C/c1ccccc1)c1ccc2c(c1)OCCCCO2	Apoferritin bind inconclusive, BRCA1 expr act 2.2µM
O=C(c1ccccc1)c1ccc2c(c1)OCCCO2	BRCA1 expr act 1.4µM
Cc1ccccc1-c1nnc(Cc2ccccc2)o1	BRCA1 expr act 2.8µM
CC(=O)c1cccc(OCc2cc(C(=O)NCCC3=CCCCC3)no2)c1	Apoferritin bind inconclusive, BRCA1 expr act 3.2µM
Cc1ccc(NC(=O)N2CCCCCC2)cc1	Apoferritin bind inconclusive, BRCA1 expr act 7.9µM
C/C(=C\C(=O)c1cccnc1)Nc1ccc(O)cc1	BRCA1 expr act inconclusive
CCc1nc2oc3ccc(C)cc3c(=O)c2cc1C(=O)OC	BRCA1 expr act 6.3µM
O=C(Nc1ccc(Br)cc1)N1CCCCCC1	Apoferritin bind inconclusive
N#C/C(=C/c1ccc(N2CCCCC2)cc1)c1cccc(F)c1	BRCA1 expr act 7.9µM
CN1CCSc2ccc(C(=O)Nc3cccc(F)c3)cc21	none
Nc1ncnc2c1nc(Br)n2C1OC2COP(=O)(O)O[C@@H]2C1O (stereo not given in full)	none (no result: S-ASM inh, Apoferritin bind, PTAP TSG101 blk, BRCA1 expr act)
CC(=O)N1CCN(/[N+]([O-])=N/Oc2ccc([N+](=O)[O-])cc2[N+](=O)[O-])CC1	none (no result: S-ASM inh, Apoferritin bind, PTAP TSG101 blk, TSHR antagonist)
Cc1cccc(C(=O)OCC(=O)c2ccc3c(c2)OCO3)c1O	BRCA1 expr act 6.31µM
Nc1nc2nc(-c3ccccc3)cc(C(F)(F)F)c2s1	TSHR antagonist -99
N#C/C(=C/c1ccc(N2CCCCC2)o1)c1cccc(F)c1	S-ASM inh inconclusive, Apoferritin bind inconclusive
O=C(O)c1ccccc1C(=O)Nc1ccc(-c2csc(-c3ccccc3)n2)cc1	BRCA1 expr act 7.1µM
CC(N)(C(=O)O)c1ccc(S(=O)(=O)O)cc1 (stereo not given)	none (no result: S-ASM inh, PTAP TSG101 blk, TSHR antagonist, BRCA1 expr act)
Cc1ccc(CSc2nnc(-c3ccco3)o2)cc1	Apoferritin bind inconclusive, BRCA1 expr act 5µM
Cc1ccc(NCc2ccc([N+](=O)[O-])s2)cc1	Apoferritin bind 16µM
CCc1nnc(NC(=O)CSc2ccc(-c3ccc(-n4cccn4)cc3)nn2)s1	BRCA1 expr act 10µM (no result: Apoferritin bind)
COc1nc(Cl)cn(-c2ccc(C)cc2)c1=O	none
Oc1cc(NCc2ccccc2)cc2cccnc12	none (no result: S-ASM inh, Apoferritin bind, PTAP TSG101 blk, BRCA1 expr act)
CCCN1CCC(=O)N(CCSc2ccccc2)CC1	BRCA1 expr act inconclusive
O=C(O)c1cc(N/N=C/c2ccc3c(c2)OCCO3)ccc1Cl	BRCA1 expr act inconclusive
O=C(CSc1nnc2sc3ccccc3n12)c1ccco1	BRCA1 expr act 13µM
Clc1cccc(CSc2nc3ccncc3[nH]2)c1	BRCA1 expr act 8.9µM
CCOCC	none (no result: S-ASM inh, PTAP TSG101 blk, TSHR antagonist, BRCA1 expr act)
Cc1ccc(C)c(NC(=O)c2ccc3c(=O)n4c(nc3c2)CCC4)c1	BRCA1 expr act 4.5µM (no result: Apoferritin bind)
O=C(NC1CCCCCC1)C1CCC(CNS(=O)(=O)c2cccc3cccnc23)CC1 (stereo not given)	none (no result: S-ASM inh, Apoferritin bind, PTAP TSG101 blk, TSHR antagonist)
Brc1ccc(CNc2ccc3ncccc3c2)cc1	TSHR antagonist inconclusive, BRCA1 expr act 8.9µM
